Data on 53 compounds can be found in ChEMBL document CHEMBL4513216, “Probing the Open Global Health Chemical Diversity Library for Multistage-Active Starting Points for Next-Generation Antimalarials” (ACS Infect Dis, 2020).

Structures are written as SMILES. Hit rate of the full screen: of about 69,000 compounds, about 8,600 (12%) showed an effect of 50% or more. Shown is part of a subset that was picked to be rich in strong results.

The assay concerns Plasmodium berghei. As to the kind of experiment: Screen against P. berghei liver stage (PbLuc), transformed with Luciferase, at 10uM. It counts as functional, HepG2. The settings on record: tested at 10 uM.
On to `CCNc1c(NC(=O)C(C)(C)C)c(=O)oc2ccccc12`, for which the INHIBITION is -3.83%.

As to `CCC1CN(CC(=O)N2CCN(C(C)=O)CC2)CCN1CCOC` (stereo not drawn), the INHIBITION is given as 4.52%.

In the case of `CCn1ccnc1CN1CCN(CCOc2cccc(C#N)c2)CC1`, the INHIBITION was 23.2%. On to `O=C(Nc1cc(-c2ccccc2)on1)N1CC[C@H](O)C1`, for which the INHIBITION is -51.7%.

As to `O=C1COC2(CCN(S(=O)(=O)C3CC3)CC2)CN1c1ccsc1`, the INHIBITION was 3.25%.

For `COCCN1CCC(NC(=O)C/C=C/c2ccc(C(C)C)cc2)CC1`, the INHIBITION turned out to be 61.1%. For the compound `Cc1ccc(Cl)cc1-n1nnnc1C1(N2CCCC2)CCCC1`, the INHIBITION is recorded as 33%. Take `O=C(CO)N1CCCn2nnc(Cn3cccn3)c2C1`: the INHIBITION came to 12.1%. Regarding `Cc1nccc(N[C@H]2CN(C(=O)CN3CCOCC3)C[C@@H]2C(C)C)n1`, the INHIBITION was 43.6%. For `CC(C)CNc1nc(C(=O)/N=c2\[nH]nc(C(C)(C)C)s2)cs1`, the INHIBITION came to 11.5%.

Regarding `CNC(=O)c1sc2ccccc2c1C1CCN(c2cc(C)nc(C)n2)C1` (stereo not drawn), the INHIBITION came to 74.9%. `CC1(C(=O)NC2CCCC2)CN(c2cnccn2)CCO1` (stereo not drawn): the INHIBITION is listed as 12.3%. In the case of `Cc1csc(C(=O)N2CCC(O)(CN3CCc4ccccc4C3)C2)c1` (stereo not drawn), the INHIBITION was determined as 76.8%. In the case of `CCc1nc(C2CCCN(C(=O)CC3CCOCC3)C2)no1` (stereo not drawn), the INHIBITION worked out at -2.19%.

Consider `CC(C(=O)NCc1ccc(N2CCCCC2)nc1)S(C)(=O)=O` (stereo not drawn), for which the INHIBITION is 9.54%. The value for `O=C(Cn1cccc1)NCC1CCN(Cc2cc3ccccc3[nH]2)C1` (stereo not drawn) was 46.7%.

With `COCC(=O)N1CCC(c2cncc(-c3cccc(F)c3)n2)CC1`, the INHIBITION is recorded as 8.72%. The value for `COc1c(C2CCCN2CC(=O)N(C)c2nccs2)c(C)nn1C` (stereo not drawn) was 8.7%; that for `Cc1csc(N2CCN(C(=O)C(C(C)C)n3cncn3)CC2)n1` (stereo not drawn) was 17.4%. With `O=C(NC[C@H]1OC[C@@H](NC2COC2)[C@@H]1O)Nc1ccccc1`, the INHIBITION is 12.4%.

For `CN(C)c1ccc(C(=O)NCc2cccnc2-n2cncn2)cc1F`, the INHIBITION is 52.6%.

For `CCN1CCN(C2CCN(Cc3noc(C)n3)CC2)C1=O`, the INHIBITION turned out to be 51.2%.

In the case of `NC(=O)c1cc2c(nc1CCOc1ccc(F)cc1)CCC2`, the INHIBITION came out at 31.2%.

As to `O=C(c1cncnc1)N1CCCC(c2nccs2)C1` (stereo not drawn), the INHIBITION was 13.54%. As for `COc1ccc(CN2C[C@@H]3OCCN(C)[C@@H]3C2)cc1`, the INHIBITION is 22.9%. As for `Cc1cc(C)n(Cc2ccc(-c3noc(C(=O)NCCCO)n3)cc2)n1`, the INHIBITION is reported as 33%. The value for `Cc1cc(NC(=O)CNCc2csc(-c3ncccn3)n2)ccc1Cl` was 18%; that for `CN(C)CCNC(=O)[C@H]1C[C@H]2CN(C(=O)NCc3ccccc3)C[C@@H]1O2` was -0.27%; that for `c1csc(N2CCCN(c3nccn4cnnc34)CC2)n1` was -27.8%. Consider `CN(c1ccc(C(=O)NCCCN2CCCC2)c(Cl)c1)S(C)(=O)=O`, for which the INHIBITION was 40.9%. Take `COc1cccc(C(CO)NC(=O)Cc2ccc(F)c(Br)c2)c1` (stereo not drawn): the INHIBITION came to 22.6%.

As for `CCc1nnc2n1CCN(Cc1cc(Cl)c3c(c1)OCCCO3)C2`, the INHIBITION worked out at 23.6%. Regarding `O=c1[nH]c(NC2CCCC2)nc2nccc(-c3ccco3)c12`, the INHIBITION turned out to be -37.9%. Take `CCCN1C[C@@H]2CC[C@H]1CN(c1nnc(C(C)C)s1)C2`: the INHIBITION is on record as -11.9%.

Turning to `COc1cc(CN2CCCCCC2c2cccs2)cc(OC)c1OC` (stereo not drawn), the INHIBITION came to 29.3%. For the compound `CNS(=O)(=O)c1ccc(CN2CCCN(Cc3ccncc3)CC2)cc1`, the INHIBITION came to 55.7%.

As for `COc1ccc(C(=O)N2CCC(Oc3ccccc3)(C(=O)O)CC2)o1`, the INHIBITION was determined as 50.1%. Then `CCCn1c(C)c(CC(=O)NCCNC(C)=O)c2c1CC(C)(C)CC2=O`, with -4.52%. Consider `COc1cccc(OC2CN(C(=O)c3c(C)noc3C)C2)c1`, for which the INHIBITION turned out to be -57.7%. For `CC(=O)Nn1c(C)cc(CN2CCCN(Cc3ccncc3)CC2)c1C`, the INHIBITION is 20.4%. For the compound `Cc1nc(C(C)C)sc1C(=O)NCC(C)(C)N1CCOCC1`, the INHIBITION worked out at -20.1%.

As to `COc1cc(NCc2ncc[nH]2)ccc1Br`, the INHIBITION stood at 74.4%. For `O=C(c1ccoc1)N1CC[C@@H]2O[C@@H](COCC3CCOCC3)CC[C@@H]21`, the INHIBITION stood at 38.1%.

`Cc1ccccc1CCC(=O)N1CCCC(c2cc(C(N)=O)[nH]n2)C1` (stereo not drawn): the INHIBITION was 11.9%. The value for `COc1cc(CNCCn2ccnc2)cc2c1OCO2` was 17.4%; that for `CCCc1noc(CN2CCCC2c2c(C)nn(C)c2OC)n1` (stereo not drawn) was 42.9%; that for `O=C(CNc1ccc(OC2CCOC2)cc1)NCc1ccc(F)cc1` (stereo not drawn) was -68.6%. Then `c1ccc2sc(CN3CCOC(Cn4cncn4)C3)nc2c1` (stereo not drawn), with 85.9%; and `Cc1nc(CN2C(=O)C[C@@H]3[C@@H]2CCN3CC2CCOCC2)cs1`, with -5.08%; and `CN(C)C(CNC(=O)c1ccnc(-n2cncn2)c1)c1ccccc1` (stereo not drawn), with 9.34%. Then `COc1cc(N2C[C@H]3CCC[C@@H](CN(C)C4CC4)[C@H]3C2)ncn1`, with 20.6%; and `CS(=O)(=O)N1CCCC12CCCN(C(=O)c1ccc3c(c1)OCO3)C2` (stereo not drawn), with -1.15%; and `CC1c2ncc(Cn3cncn3)n2CCN1C(=O)c1ccsc1` (stereo not drawn), with 52%.
